Reference: PubChem BioAssay AID1159580 (chemical genetic matrix, 2015)
In all, about 5,500 compounds went through this assay and about 2,000 (36%) were called active. About 18% were inconclusive and are not listed. Rule as the data show it: active = normalized growth mostly below about 0.91 (no sharp cut-off); inconclusive = no clear call, values can overlap the other calls; inactive = mostly above about 0.92. The list shows a part of the results.

Test: chemical genetic growth profiling, strain panel (AID 1159580);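 also: tested at 20 µM; growth read once vehicle control cultures reached saturation at 30 °C; 1 = growth at the plate median or of vehicle wells; lower values mean less growth of the strain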
Conditions: growth OD
[1] = S. cerevisiae deletion strains, locus YCL061C, strain MRC1, active compounds read low
[2] = S. cerevisiae deletion strains, locus YHR030C, strain SLT2, active compounds read low

Measured: normalized growth

O=C(NC(=O)c1ccccc1Cl)Nc1ccc(OC(F)(F)F)cc1
inactive: S. cerevisiae deletion strains, locus YAL021C, strain ccr4, active compounds read low 1.05 | S. cerevisiae deletion strains, locus YAL026C, strain drs2, active compounds read low 1.02 | S. cerevisiae deletion strains, locus YAL030W, strain snc1, active compounds read low 1.03 | S. cerevisiae deletion strains, locus YBL061C, strain skt5, active compounds read low 1.02 | S. cerevisiae deletion strains, locus YBR009C, strain hhf1, active compounds read low 0.999 | S. cerevisiae deletion strains, locus YBR023C, strain chs3, active compounds read low 1.04 | S. cerevisiae deletion strains, locus YBR171W, strain sec66, active compounds read low 1.05 | S. cerevisiae deletion strains, locus YBR231C, strain swc5, active compounds read low 1.06 | S. cerevisiae deletion strains, locus YBR279W, strain paf1, active compounds read low 1.01 | S. cerevisiae deletion strains, locus YCL011C, strain gbp2, active compounds read low 1.04 | S. cerevisiae deletion strains, locus YCL016C, strain dcc1, active compounds read low 1.04 | [1] 1.04 | S. cerevisiae deletion strains, locus YCL069W, strain vba3, active compounds read low 1.04 | S. cerevisiae deletion strains, locus YCR088W, strain abp1, active compounds read low 1.03 | S. cerevisiae deletion strains, locus YDL005C, strain med2, active compounds read low 1.05 | S. cerevisiae deletion strains, locus YDL040C, strain nat1, active compounds read low 1.03 | S. cerevisiae deletion strains, locus YDR001C, strain nth1, active compounds read low 1.02 | S. cerevisiae deletion strains, locus YDR069C, strain doa4, active compounds read low 1.06 | S. cerevisiae deletion strains, locus YDR137W, strain rgp1, active compounds read low 1.06 | S. cerevisiae deletion strains, locus YDR159W, strain sac3, active compounds read low 1.04 | S. cerevisiae deletion strains, locus YDR195W, strain ref2 1.11 | S. cerevisiae deletion strains, locus YDR297W, strain sur2, active compounds read low 1.03 | S. cerevisiae deletion strains, locus YDR334W, strain swr1, active compounds read low 1.04 | S. cerevisiae deletion strains, locus YDR335W, strain msn5, active compounds read low 1.04 | S. cerevisiae deletion strains, locus YDR392W, strain spt3, active compounds read low 1.01 | S. cerevisiae deletion strains, locus YEL003W, strain gim4, active compounds read low 1.03 | S. cerevisiae deletion strains, locus YEL037C, strain rad23, active compounds read low 1.03 | S. cerevisiae deletion strains, locus YEL061C, strain CIN8 (second series), active compounds read low 1.03 | S. cerevisiae deletion strains, locus YER015W, strain faa2, active compounds read low 1.02 | S. cerevisiae deletion strains, locus YER016W, strain bim1, active compounds read low 1.03 | S. cerevisiae deletion strains, locus YER111C, strain swi4, active compounds read low 1.04 | S. cerevisiae deletion strains, locus YER155C, strain BEM2 (second series), active compounds read low 1.07 | S. cerevisiae deletion strains, locus YFR010W, strain ubp6, active compounds read low 1.03 | S. cerevisiae deletion strains, locus YGL167C, strain pmr1, active compounds read low 1.03 | S. cerevisiae deletion strains, locus YGL173C, strain kem1, active compounds read low 1.05 | S. cerevisiae deletion strains, locus YGL227W, strain vid30, active compounds read low 1.03 | S. cerevisiae deletion strains, locus YGL240W, strain doc1, active compounds read low 1.04 | S. cerevisiae deletion strains, locus YGL253W, strain hxk2, active compounds read low 1.03 | S. cerevisiae deletion strains, locus YHR013C, strain ard1, active compounds read low 1.09 | S. cerevisiae deletion strains, locus YHR027C, strain rpn1, active compounds read low 1.04 | [2] 1.07 | S. cerevisiae deletion strains, locus YHR079C, strain IRE1, active compounds read low 1.07 | S. cerevisiae deletion strains, locus YHR142W, strain chs7, active compounds read low 1.01 | S. cerevisiae deletion strains, locus YJL092W, strain hpr5, active compounds read low 1.03 | S. cerevisiae deletion strains, locus YJL095W, strain BCK1 (second series), active compounds read low 1.02 | S. cerevisiae deletion strains, locus YJL095W, strain BCK1, active compounds read low 1.06 | S. cerevisiae deletion strains, locus YJL115W, strain asf1, active compounds read low 1.03 | S. cerevisiae deletion strains, locus YJL129C, strain trk1, active compounds read low 1.08 | S. cerevisiae deletion strains, locus YJL154C, strain vps35, active compounds read low 1.04 | S. cerevisiae deletion strains, locus YJL164C, strain tpk1, active compounds read low 1.02 | S. cerevisiae deletion strains, locus YJL166W, strain qcr8, active compounds read low 1.05 | S. cerevisiae deletion strains, locus YJL187C, strain SWE1, active compounds read low 1.03 | S. cerevisiae deletion strains, locus YJR066W, strain TOR1, active compounds read low 0.971 | S. cerevisiae deletion strains, locus YKL160W, strain elf1, active compounds read low 1.05 | S. cerevisiae deletion strains, locus YKR026C, strain gcn3, active compounds read low 1.04 | S. cerevisiae deletion strains, locus YKR091W, strain srl3, active compounds read low 1.03 | S. cerevisiae deletion strains, locus YLL001W, strain dnm1, active compounds read low 1.06 | S. cerevisiae deletion strains, locus YLL026W, active compounds read low 1.02 | S. cerevisiae deletion strains, locus YLL041C, strain sdh2, active compounds read low 1.03 | S. cerevisiae deletion strains, locus YLR027C, strain aat2, active compounds read low 1.04 | S. cerevisiae deletion strains, locus YLR113W, strain HOG1, active compounds read low 1.07 | S. cerevisiae deletion strains, locus YLR221C, strain rsa3, active compounds read low 1.05 | S. cerevisiae deletion strains, locus YLR258W, strain gsy2, active compounds read low 1.02 | S. cerevisiae deletion strains, locus YLR262C, strain YPT6 (second series), active compounds read low 1.06 | S. cerevisiae deletion strains, locus YLR320W, strain mms22, active compounds read low 1.06 | S. cerevisiae deletion strains, locus YLR342W, strain FKS1, active compounds read low 1.04 | S. cerevisiae deletion strains, locus YLR357W, strain rsc2, active compounds read low 1.07 | S. cerevisiae deletion strains, locus YLR370C, strain arc18, active compounds read low 1.04 | S. cerevisiae deletion strains, locus YLR384C, strain iki3, active compounds read low 1.03 | S. cerevisiae deletion strains, locus YML120C, strain ndi1, active compounds read low 1.03 | S. cerevisiae deletion strains, locus YMR058W, strain fet3, active compounds read low 1.03 | S. cerevisiae deletion strains, locus YMR125W, strain sto1, active compounds read low 1.06 | S. cerevisiae deletion strains, locus YMR129W, active compounds read low 1.03 | S. cerevisiae deletion strains, locus YMR205C, strain PFK2, active compounds read low 1.07 | S. cerevisiae deletion strains, locus YMR231W, strain pep5, active compounds read low 1.03 | S. cerevisiae deletion strains, locus YNL071W, strain lat1, active compounds read low 1.05 | S. cerevisiae deletion strains, locus YNL183C, strain NPR1, active compounds read low 0.985 | S. cerevisiae deletion strains, locus YNL209W, strain ssb2, active compounds read low 1.03 | S. cerevisiae deletion strains, locus YNL248C, strain rpa49, active compounds read low 1.07 | S. cerevisiae deletion strains, locus YNL322C, strain KRE1 (second series), active compounds read low 1.05 | S. cerevisiae deletion strains, locus YNR049C, strain mso1, active compounds read low 1.03 | S. cerevisiae deletion strains, locus YOR001W, strain rrp6, active compounds read low 1.01 | S. cerevisiae deletion strains, locus YOR070C, strain gyp1, active compounds read low 1.05 | S. cerevisiae deletion strains, locus YOR080W, strain dia2, active compounds read low 1.05 | S. cerevisiae deletion strains, locus YOR083W, strain WHI5, active compounds read low 1.05 | S. cerevisiae deletion strains, locus YOR106W, strain vam3, active compounds read low 1.07 | S. cerevisiae deletion strains, locus YOR231W, strain MKK1, active compounds read low 1.07 | S. cerevisiae deletion strains, locus YOR265W, strain rbl2, active compounds read low 1.03 | S. cerevisiae deletion strains, locus YOR270C, strain vph1, active compounds read low 1.1 | S. cerevisiae deletion strains, locus YOR290C, strain snf2, active compounds read low 1.07 | S. cerevisiae deletion strains, locus YPL051W, strain arl3, active compounds read low 1.07 | S. cerevisiae deletion strains, locus YPL078C, strain atp4, active compounds read low 1.06 | S. cerevisiae deletion strains, locus YPL106C, strain sse1, active compounds read low 1.02 | S. cerevisiae deletion strains, locus YPL240C, strain hsp82, active compounds read low 1.01 | S. cerevisiae deletion strains, locus YPL256C, strain CLN2, active compounds read low 1.11

C/C(=C\C(=O)Nc1ccc(F)cc1)Nc1ccc(F)cc1
inactive: S. cerevisiae deletion strains, locus YAL013W, strain DEP1, active compounds read low 1 | S. cerevisiae deletion strains, locus YBR229C, strain ROT2, active compounds read low 1.01 | [1] 1.04 | S. cerevisiae deletion strains, locus YDL101C, strain DUN1, active compounds read low 1.05 | S. cerevisiae deletion strains, locus YDR150W, strain NUM1, active compounds read low 1.04 | S. cerevisiae deletion strains, locus YEL061C, strain CIN8, active compounds read low 0.973 | S. cerevisiae deletion strains, locus YGR078C, strain PAC10, active compounds read low 1.03 | S. cerevisiae deletion strains, locus YGR229C, strain SMI1, active compounds read low 0.979 | [2] 1.02 | S. cerevisiae deletion strains, locus YHR087W, strain rtc3, active compounds read low 0.971 | S. cerevisiae deletion strains, locus YJR043C, strain POL32, active compounds read low 1.02 | S. cerevisiae deletion strains, locus YJR075W, strain HOC1, active compounds read low 1 | S. cerevisiae deletion strains, locus YKL190W, strain CNB1, active compounds read low 1.01 | S. cerevisiae deletion strains, locus YLR039C, strain RIC1, active compounds read low 1.05 | S. cerevisiae deletion strains, locus YLR058C, strain SHM2 (second series), active compounds read low 0.998 | S. cerevisiae deletion strains, locus YLR085C, strain ARP6, active compounds read low 0.975 | S. cerevisiae deletion strains, locus YLR262C, strain YPT6, active compounds read low 0.989 | S. cerevisiae deletion strains, locus YML094W, strain GIM5, active compounds read low 0.982 | S. cerevisiae deletion strains, locus YMR219W, strain ESC1, active compounds read low 1 | S. cerevisiae deletion strains, locus YMR263W, strain SAP30, active compounds read low 1.01 | S. cerevisiae deletion strains, locus YNL153C, strain GIM3, active compounds read low 1.04 | S. cerevisiae deletion strains, locus YNL298W, strain CLA4 (second series), active compounds read low 1 | S. cerevisiae deletion strains, locus YNL322C, strain KRE1, active compounds read low 1 | S. cerevisiae deletion strains, locus YNR030W, strain Alg12, active compounds read low 1 | S. cerevisiae deletion strains, locus YOL006C, strain TOP1, active compounds read low 1.04 | S. cerevisiae deletion strains, locus YPL055C, strain LGE1, active compounds read low 0.976 | S. cerevisiae deletion strains, locus YPL241C, strain CIN2, active compounds read low 0.999 | S. cerevisiae deletion strains, locus YPR135W, strain CTF4, active compounds read low 1.05 | S. cerevisiae strains, strain wild type, active compounds read low 1
